# ALOX12 inh: ALOX12 (human) lipoxygenase inhibition; Potency, µM (titrated, usually from 108 µM), actives largely listed as inhibitors; P18054; hit rate 1.1% among 580,000; purified 12hLO, xylenol orange hydroperoxide absorbance
# Target sequence (P18054 whole entry, looked up): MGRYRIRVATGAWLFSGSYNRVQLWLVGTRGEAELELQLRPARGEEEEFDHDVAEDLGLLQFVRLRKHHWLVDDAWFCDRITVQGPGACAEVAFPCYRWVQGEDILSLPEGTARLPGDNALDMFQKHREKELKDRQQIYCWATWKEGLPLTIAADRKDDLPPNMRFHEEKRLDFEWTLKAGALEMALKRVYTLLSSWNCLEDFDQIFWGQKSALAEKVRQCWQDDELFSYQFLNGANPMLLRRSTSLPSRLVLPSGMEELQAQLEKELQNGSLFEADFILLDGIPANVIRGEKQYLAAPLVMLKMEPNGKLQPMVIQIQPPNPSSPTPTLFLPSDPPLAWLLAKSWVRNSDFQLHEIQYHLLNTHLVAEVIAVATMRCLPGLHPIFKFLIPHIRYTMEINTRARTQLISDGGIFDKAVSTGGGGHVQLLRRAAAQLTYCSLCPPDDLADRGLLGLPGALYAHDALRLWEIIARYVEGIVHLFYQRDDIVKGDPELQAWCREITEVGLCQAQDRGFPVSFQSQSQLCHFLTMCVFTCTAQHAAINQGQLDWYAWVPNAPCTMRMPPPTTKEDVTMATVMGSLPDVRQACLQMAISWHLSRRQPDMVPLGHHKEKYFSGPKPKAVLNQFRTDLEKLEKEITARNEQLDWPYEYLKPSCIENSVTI
#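 Purified human 12hLO at 150 nM in 25 mM Hepes, 0.01% Triton X-100, pH 7.0, preincubated 15 min at room temperature with compound. Reaction started with 40 uM arachidonic acid, 30 min at room temperature. Hydroperoxide measured by Fe-xylenol orange, 573/405 nm absorbance ratio.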
# Integrin act MD: integrin-mediated muscular dystrophy alleviation activation. hit rate 0.064% among 350,000. AID 624291. alpha7betagal myoblasts, beta-gal FDG fluorescence, 48 h. Potency, µM (series often up to 38.3 µM), usual class: activators; note: nearly all actives have a fitted effect of over 60% in size
#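 alpha7betagal+/- myoblasts (passage 13, 250/well) treated 48 h at 37C with compounds at 1:260 dilution of DMSO stock. Lysed, then beta-galactosidase activity read as FDG fluorescence (ex 480/em 540) after 30 min, with pre-read for autofluorescence.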
# Nrf2 ARE act: Nrf2 pathway activation; AREc32 ARE-luciferase reporter (MCF7-derived line), luminescence, 24 h; Potency, µM (highest dose often 46.1 µM), most hits filed as activators; hit rate 0.31% among 410,000; note: nearly all actives have a fitted effect of over 65% in size
#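 AREc32 cells carrying an ARE-driven firefly luciferase reporter were seeded at 1000 cells/well in OPTI-MEM with 5% FBS, then exposed to compound for 24 hr at 37 deg C. Luminescence was read with Steady-Glo after 30 min at RT.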
# uPA surface inh: cell surface uPA generation inhibition; hit rate 0.31% among 330,000; Potency, µM (top dose mostly 38.3 µM), actives largely listed as inhibitors; cell surface uPA generation assay, qHTS; active = well fitted inhibition curve with a large enough effect; inconclusive = small, poorly fitted or top-dose-only effect; inactive = no such curve, though single readings can be large or run the other way; tested in mouse RAW 264.7 cells; note: nearly all actives have a fitted effect of over 55% in size
# IL-2 act: activators of IL-2 | IL-2 activation reporter assay, cell-based qHTS; stimulated with anti-CD3/CD4/CD28 beads; in transgenic mouse T cells | activation, % (series mostly up to about 46 µM) | hit rate 0.065% among 360,000 | AID 652025; in the data active = activation above about 50%; inconclusive = mostly about 30% to 49%
#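 Quantitative HTS in unstimulated transgenic mouse T cells, with memory T cells as non-tolerant control and PMA/ionomycin as tolerance-bypass control. Compound pretreatment lasted 60 minutes before 18 h bead stimulation; EGFP/DsRed fluorescence read.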
# A number is an active result; 0 = inactive; ? = inconclusive; - = no result shown; ! = not confirmed by another sample; [ ] = another dose, or the depositor's remark. In the library only some 1.5% were active in any assay of this set; here they are far more common. Unless noted, calls come from the whole dose curve; as a rule, active = well fitted curve in the direction sought with a large enough effect; inconclusive = small, poorly fitted or top-dose-only effect, or another doubt; inactive = no such curve, though single readings can be large; an effect the other way counts as inactive or inconclusive.
SMILES,ALOX12 inh,Integrin act MD,Nrf2 ARE act,uPA surface inh,IL-2 act
O=C(NCc1ccccn1)c1cc(-c2ccc(-c3ccccc3)cc2)nc2ccccc12,0,0,0,1.12µM,0
Oc1ccc2ccccc2c1C=Nc1cc(Cl)cc(Cl)c1,0,-,-,-,-
CC(C)N(Cc1ccccc1)C(=O)COC(=O)c1cccc(Cl)c1Cl,0,-,-,-,-
CC(=O)Nc1cc(-c2ccccc2N(C)C)cn2c(-c3cccc(C(F)(F)F)c3)cnc12,8.91µM,-,0,-,0
O=C(CSc1nc2cc(Cl)ccc2s1)NCCc1ccc(F)cc1,0,-,-,-,-
CC(=O)c1ccc(NC(=O)Cn2c(=O)c3c(ncn3C3CCCC3)n(Cc3ccccc3)c2=O)cc1,0,-,-,-,-
COc1ccccc1-c1nc(S(=O)(=O)c2ccc3c(c2)OCCO3)c(N2CCOCC2)o1,0,-,-,-,-
O=C(COC(=O)CSc1cccc2cccc(Cl)c12)Nc1ncc(C(F)(F)F)cc1Cl,28.2µM,0,0,0,0
CCn1c(O)c(/C=N/N=C/c2ccc(OC)cc2)c2cc(C3=NNC(=O)CC3)ccc21,0,0,0,0,214.9
Fc1ccc(-c2n[nH]c(=S)n2Cc2ccccc2)cc1,-,0,0,0,0
Cc1ccc(C)n1C1C(=O)N(Cc2ccc(C(F)(F)F)cc2)c2ccc(Cl)cc21 (configuration not stated),10µM,-,-,-,-
COc1ccc(N/N=C/c2c(C(=O)O)ccc3ccccc23)cc1,?,0,0,10µM,0
COc1ccccc1-c1cnn2c1NC(=O)CC2C(=O)Nc1ccc(F)cc1 (configuration not stated),0,-,-,-,-
Cc1ccc(N2NC3(CCCCCC3)NC2=S)cc1,1µM,-,-,-,-
CC(=O)c1sc(N/N=C/c2cccc(O)c2)nc1C,0,0,0,?,0
O=[N+]([O-])/C=C\c1ccc(N2CCOCC2)cc1,0,0,0,8.91µM,0
O=C(Nc1cccc2ncccc12)c1ccccc1F,0,0,12.6µM,?,0
Cc1cc(C)cc(-n2ccn(CC(=O)Nc3ccc(Br)cc3)c(=O)c2=O)c1,0,-,-,-,-
CCOc1cc(C2NN=C(c3ccccc3)S2)ccc1OCc1ccc(F)cc1 (configuration not stated),?,0,11.2µM,0,0
c1ccc(C[n+]2csc3ccccc32)cc1,?,0[7.66 µM],0,-,0
O=C(N/C=C/c1ccco1)OCc1ccccc1,40µM,0,0[9.22 µM],0,0
N#Cc1ccccc1OCC(=O)Nc1nc(-c2ccccn2)cs1,35.5µM,0,0,-,0
CC(/C=N/n1c(-c2ccncc2)n[nH]c1=S)=C\c1ccco1,7.1µM,0,7.1µM,0,0
C=CC[n+]1ccc(/C=C2\C=Cc3cc(C)ccc3N2CC)c2ccccc21,-,0,0,2.5µM,0
COc1ccc(Cl)cc1NC(=O)CN(C)C(=O)c1cn2ccccc2n1,0,0,0,11µM,0
SMILES,ALOX12 inh,Integrin act MD,Nrf2 ARE act,uPA surface inh,IL-2 act
Cc1cccc(CN2CCN(C3CN(Cc4cn(Cc5cccc(C(F)(F)F)c5)nn4)S(=O)(=O)C3)CC2)c1 (configuration not stated),13µM,-,0,-,0
C/C(=N/NC(=O)c1cccs1)c1c(C)[nH]n(-c2nc3ccccc3s2)c1=O,?,0,0,1.58µM,0
COc1cccc(NC(=S)N/N=C2/CCCCc3ccccc32)c1,44.7µM,0,0,0,0
Cc1noc2c(Nc3ccc(C(N)=O)cc3)cc(-c3ccc(F)cc3)nc12,0,-,-,-,-
CC(C)OCCCn1c(-c2ccc(Br)cc2)c[nH]c1=S,44.7µM,0,0,0,0
Cc1ccc(C(=O)NNC(=S)NC(C)(C)C)cc1,0,-,-,-,-
COc1cc2c(cc1OC)C(C[C@H]1CN(C(=O)c3ccco3)CC[C@H]1CC(=O)O)=NCC2,56µM,-,-,-,-
CCCc1nc2ccc(C(=O)OC)cn2c1Cc1ccc(C)cc1,10µM,-,0,-,0
CCN(CC)c1ccc(/C=C(/C#N)c2nc3ccccc3[nH]2)c(OC(C)C)c1,0,0,0,10µM,0
Cn1c(=O)c2c(ncn2CC(=O)N/N=C/C(Br)=C/c2ccccc2)n(C)c1=O,0,0,?,0,0
O=C(Nc1ccccc1)N[C@H]1[C@H](O)[C@@H](N2CCN(c3ccccc3)CC2)[C@@H]2OC[C@H]1O2,112µM,-,-,-,-
O=C1[C@@H]2[C@@H](CCN2C(=O)NC2CCCCC2)N(Cc2cccs2)C(=O)N1c1cccc(F)c1,0,-,-,-,-
CCCCNc1c(-c2ccc(OC)c(SC3CCCCC3)c2)nc2ccc(C)cn12,?,0,0,?,0
CC[C@@]1(c2ccccc2)C(=O)N(C(=O)OC)N1C(=O)OC,0,0,0,0,0
Cc1ccc(N=C2NN=C(c3cc(C)n(CC4CCCO4)c3C)CS2)cc1C (configuration not stated),35µM,-,-,-,-
CCc1nnc([C@@H]2CC(F)(F)CN2C(=O)c2coc(C)n2)o1,0,-,-,-,-
Cc1ccc(NC(=S)/N=C(\N)Nc2nc(C)c3cc(C)c(C)cc3n2)cc1C,35µM,0,0,0,0
Cn1c(-n2cccc2)c(-c2c(-c3cccc4ccccc34)[nH]c3c2c(=O)[nH]c(=O)n3C)c(=O)[nH]c1=O,17.8µM,-,-,-,-
COc1ccc(-c2cc(-c3n[nH]c(=S)n3-c3cc(OC)ccc3OC)[nH]n2)cc1,44.7µM,0,0,0,0
O=c1cc(-c2ccccc2F)oc2ccccc12,0,0,?,0,0
Cc1ccc(-c2ccc3ncn(Cc4ccccn4)c(=O)c3n2)c(C)c1,0,-,-,-,-
C[N+](C)(C)CCN(Cc1ccc(Cl)cc1)c1ccccn1,16µM,0,0,0,0
CC(CNC(=O)c1nn(C)c(=O)c2ccccc12)N1CCCC1 (configuration not stated),0,-,-,-,-
CCCN1CCCC2(CCN(S(=O)(=O)c3cccc(OC)c3)C2)C1=O (configuration not stated),0,-,-,-,-
NC(=S)N/N=C/c1ccc(-c2cc(Cl)ccc2Cl)o1,22.4µM,0,0,0,0
SMILES,ALOX12 inh,Integrin act MD,Nrf2 ARE act,uPA surface inh,IL-2 act
CC(C)CCn1c(SCC(=O)c2ccccc2)nc2c1c(=O)[nH]c(=O)n2C,0,0,0,0,0
OCC1CN(c2ccncn2)CC12CCN(CC1CCCCC1)CC2 (configuration not stated),0,-,-,-,-
O=C(/C=C/c1ccc(-c2ccc(Cl)cc2Cl)o1)c1ccccc1,1.58µM,-,-,-,-
COc1ccc(-c2cn3cc(C)ccc3n2)cc1OC,0,0,0,0,0
COc1cccc(Nc2nc(-c3cccnc3)cs2)c1,0,0,0,0,0
N#Cc1nc(-c2ccco2)oc1N1CCN(C(=O)NCC2CC2)CC1,0,-,-,-,-
CC1CCCC2(C1)NC(=S)N(c1ccccc1)N2 (configuration not stated),?,0,0,0,0
CCCN(CCC)S(=O)(=O)N1CC=C(c2c(OC)cc(OC)cc2OC)CC1,0,-,-,-,-
CC(=O)C1=C(C)N(Cc2ccc(Br)cc2)C(=S)NC1c1ccc(F)cc1 (configuration not stated),35µM,-,-,-,-
